Bioassay records (PubChem)
Most compounds without a hit are left out; they make up all but 0.94% or so of the library.
MazF activator – activators of E. coli MazEF toxin-antitoxin RNase, primary screen, biochemical, fluorescence, uHTS | activation, % at 20 µM | 350,000 tested, 0.32% active | FAM/BHQ RNA-DNA oligo cleavage fluorescence, 5 h; in the data active means activation above about 50%
Target sequence (P0AE70 whole entry, looked up): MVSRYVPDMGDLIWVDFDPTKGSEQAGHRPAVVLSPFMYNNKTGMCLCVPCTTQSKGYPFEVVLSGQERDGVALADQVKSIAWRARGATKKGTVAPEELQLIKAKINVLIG
PriA SSB inh – inhibitors of Klebsiella pneumoniae PriA binding to SSB C-terminal tail, primary screen, biochemical, AlphaScreen; AlphaScreen SSBct-PriA binding, biotinylated peptide; inhibition, % at 33 µM; 430,000 tested, 0.6% active; AID 1272365, 2023; in the data active means inhibition mostly above about 37%, no sharp cut-off; inactive means mostly below about 20%
BH1578 lux ind – inducers of Vibrio cholerae quorum light production without autoinducers, primary screen, BH1578 luxS cqsA deficient, single point; AID 588436, 2011; V. cholerae BH1578 lux reporter, luminescence, 6 h; 350,000 tested, 0.16% active; activation, % at 18.7 µM; in the data active means activation mostly above about 9.7%, no sharp cut-off
Mtb hypoxia rep – PubChem AID 1159583; M. tuberculosis hypoxia-regulated fluorescent reporter, fluorescence; fluorescence inhibition, % (test concentration not listed); 300,000 tested, 0.1% active; in the data active means fluorescence inhibition mostly above about 23%, no sharp cut-off; inactive means mostly below about 17%
Hits are given with their value; – = inactive; · = not tested or not shown; + = active, no number; ! = not active in a repeat.

SMILES	MazF activator	PriA SSB inh	BH1578 lux ind	Mtb hypoxia rep
O=[N+]([O-])c1ccc(-[n+]2nc(-c3ccccc3)nn2-c2ccccc2)cc1	–	101	–	–
CON=Cc1ccc(Sc2ccccc2N)c([N+](=O)[O-])c1	·	52.1	·	·
c1ccc2[nH]c(CSc3nnc(-c4ccncc4)o3)nc2c1	–	–	–	·
CCc1nc(OCC(=O)Nc2ccc(Cl)cc2F)c2ccccc2n1	·	–	·	·
O=c1oc(/C=C/c2ccccc2)nc2sc3c(c12)CCC3	324	–	–	·
O=C(Nc1ccc2c(c1)C(=O)NCCO2)c1ccc2ccccc2c1	·	–	·	·
Cc1cn2c(nc3c2c(=O)n(C/C=C/c2ccccc2)c(=O)n3C)o1	·	–	·	·
Cc1nnc(NC(=O)CSc2nnc(COc3ccc(Cl)cc3)o2)s1	·	–	·	·
O=C(NCCCn1ccnc1-c1ccccc1)Nc1cccc(C(F)(F)F)c1	·	–	·	·
O=C(CN1C(=O)CCOc2ccccc21)Nc1nc(-c2ccccn2)cs1	·	93	·	·
Cc1ccc(C2=CC(c3ccc(N(C)C)cc3)n3nnnc3N2)cc1 (stereo not drawn)	64	–	–	–
O=C(CSc1nccn1-c1ccccc1)N1CCc2ccccc21	–	–	–	·
Cc1ccc(-n2ccnc2N2CCN(C(=O)c3c(F)cccc3Cl)CC2)cc1	·	62.0	·	·
CCN(CC)CCN(C(=O)c1ccc2c(c1)CCCC2)c1nc2ccc(OC)cc2s1	–	46!	–	–
CSc1ccc2c(c1)N(CCC1CCCCN1C)c1ccccc1S2 (stereo not drawn)	–	40	–	·
COc1ccc(OCc2nnc3n2N=C(c2ccc(C)cc2)CS3)cc1	–	–	+	·
O=c1ccnc(SCc2ccc(O)c3ncccc23)[nH]1	·	106.0	·	·
COc1ccc2cc(C#N)c(SCC(=O)Nc3nonc3C)nc2c1	–	–	–	–
O=C(Nc1nnc(-c2ccc3c(c2)OCCO3)o1)c1cccc(Cl)c1	·	–	·	·
COC(=O)c1ccc(CSc2nc(C)cc(C(F)(F)F)n2)cc1	·	38.0	·	·
O=C(Nc1nc(-c2ccccn2)cs1)c1ncc(Cl)c(Cl)c1Cl	–	–	–	–
O=S(=O)(NCCCN1CCOCC1)c1cccc2cnccc12	·	–	·	·
O=C(CCS(=O)(=O)c1ccccc1)N1CCCC(c2nnc(-c3ccccc3F)s2)C1 (stereo not drawn)	·	–	·	·
Cc1cc(C)c2sc(N(Cc3ccccn3)C(=O)CSCc3ccccc3)nc2c1	·	–	·	·
FC(F)(F)c1nc2ccccc2nc1NN=Cc1ccccc1	·	60.3	·	·
SMILES	MazF activator	PriA SSB inh	BH1578 lux ind	Mtb hypoxia rep
Cn1c(-c2ccccc2)cc2c3no[n+]([O-])c3ccc21	–	–	–	47
CN(Cc1ccc(C(C)(C)C)cc1)C(=O)C1CCN(C(=O)Nc2ccccc2)CC1	–	–	–	–
O=C(CN1C(=O)NC2(CCOc3ccccc32)C1=O)Nc1nc(-c2ccccn2)cs1 (stereo not drawn)	·	111	·	·
Cc1ccc(N(C(C)C(=O)O)S(=O)(=O)c2c(C)[nH]c(=O)[nH]c2=O)cc1 (stereo not drawn)	–	–	–	·
CCc1ccc2c(c1)C(C)(C)C1(/C=C/c3ccco3)NC(=O)CCN21 (stereo not drawn)	·	50	·	·
O=C(NNC(=O)c1ccccn1)c1ccccn1	·	57.5	·	·
CCCN1CCCc2cc(CCNS(=O)(=O)c3ccc(OCC)c(C)c3)ccc21	·	56	·	·
O=C(CSc1nccn1-c1ccc([N+](=O)[O-])cc1)Nc1nccs1	·	–	·	·
CCCCn1c(N)c(N(CC)C(=O)c2ccco2)c(=O)[nH]c1=O	–	–	–	–
COc1cc2[nH]c(=S)n(NC(=O)c3ccccc3)c(=O)c2cc1OC	–	–	+	–
O=C(Nc1nc(-c2ccccn2)cs1)c1ccccn1	·	162	·	·
C=CCCC1(C)NNc2nc(=O)c(C)nn21 (stereo not drawn)	·	98	·	·
Cc1cc2cc(C#N)c(SCC(=O)Nc3nonc3C)nc2cc1C	63	–	–	–
CC(=O)Nc1ccc(Nc2nc(-c3cc4ccccc4oc3=O)cs2)cc1	63	–	–	–
CCC(C)Sc1ccc(-c2nc3ccc(C)cn3c2NCc2ccccc2)cc1OC (stereo not drawn)	–	–	–	·
O=[N+]([O-])c1cccc(S(=O)(=O)NCCCn2ccnc2)c1	–	53	–	–
O=C(NCc1ccc(F)cc1)c1cccc2c1C(=O)c1ccc(N3CCC(Cc4ccccc4)CC3)cc1S2(=O)=O	–	–	–	–
Cc1cccc(C(=O)NCC(=O)NCC(c2cccs2)N2CCOCC2)c1 (stereo not drawn)	–	–	–	–
CCCOc1ccc(/C=c2\sc3nc(-c4ccco4)nn3c2=O)cc1OCC	218	·	–	·
COc1ccc(/C=C2\SC(=N)NC2=O)cc1	·	–	·	·
CCCN1CCCc2cc(CCNS(=O)(=O)c3cc(CC)ccc3OC)ccc21	·	66	·	·
C=C(C)Cn1c(CCNC(C)=O)nc2ccccc21	·	–	·	·
COC(=O)CSc1[nH]c2ccc(Br)cc2c1[N+](=O)[O-]	–	–	–	37.3
O=C(O)c1cccc(N2C(=O)/C(=C/c3ccc(SCc4ccc(Cl)cc4)o3)SC2=S)c1	574	–	·	–
Cn1cccc1-c1noc(CNC(=O)c2nn(C)c3ccccc23)n1	·	–	·	·
SMILES	MazF activator	PriA SSB inh	BH1578 lux ind	Mtb hypoxia rep
COc1cccc(-c2csc(-n3nc(C)cc3NC(=O)c3cccs3)n2)c1	·	–	·	·
O=C(CSc1ccc(Cl)cc1)Nc1cccc2c1C(=O)NC2=O	·	–	·	·
CO/N=C/c1ccc(Sc2ccccc2)c([N+](=O)[O-])c1	–	·	·	·
CC[C@]12c3[nH]c4cc(-c5ccco5)ccc4c3CCN1C(=O)[C@@H](CC(=O)NC/C=C(\C)CCC=C(C)C)C[C@@H]2C(=O)N1CCN(C(=O)C2CC2)CC1	–	–	–	–
COc1ccc(C2=CSC(N=Cc3ccc(F)cc3)=NN2)cc1	·	–	·	39
COc1ccc(C(=O)Nc2nc(-c3ccccn3)cs2)cc1S(=O)(=O)N1CCOCC1	–	46	–	–
Cc1ccc(S(=O)(=O)N2CCN=C2SCc2ccc(Cl)c(Cl)c2)cc1	+	–	–	–
Cc1ccc2ccc(C3C(=O)c4ccccc4C3=O)nc2c1	85.3	–	–	–
C/C(=N/NC(=S)NCc1ccco1)c1ccco1	·	43.0	·	·
Cc1cc2oc(=O)cc(-c3ccccc3)c2c(C)c1-c1ccc(CO)cc1	–	–	–	·
Cc1ccc(NC(=O)N(CCCN2CCOCC2)Cc2cccs2)cc1C	–	92	–	–
Cc1cccc2sc(N(CCCn3ccnc3)C(=O)c3ccc(Cl)s3)nc12	·	–	·	·
Cn1c(-c2ccccc2)cc2ccccc21	–	–	–	–
COc1ccc(C2CC(C(F)(F)F)n3nc(C(=O)N(C)Cc4cn(C)nc4C)c(Cl)c3N2)cc1 (stereo not drawn)	–	–	+	–
COc1cccc2cc(-c3nnc(NC(=O)c4ccc(N(C)C)cc4)o3)oc12	·	–	·	·
O=C(c1ccco1)N(CCCn1ccnc1)c1nc2c(F)cccc2s1	·	71.8	·	·
CN(C)c1ccc(CNS(=O)(=O)c2csc(C(N)=O)c2)cc1	–	–	–	–
COc1ccc(OC)c(Nc2nc(CC(=O)Nc3ccc(C)cc3)cs2)c1	·	31	·	·
CCCCN1C(=O)C(O)(CC(=O)c2ccccc2OC)c2ccccc21 (stereo not drawn)	–	–	–	·
CCCOc1c(OC)cccc1C1CC(=O)Nc2cc(OC)c(OC)c(OC)c21 (stereo not drawn)	–	–	–	·
CCOC(=O)CSc1nc2cc(C)cc(C)c2cc1C#N	–	–	·	·
